# Screening data as filed in PubChem.
# IL1B secr inh: inflammasome signaling inhibition, IL-1 beta readout; THP-1 LPS/ATP IL-1B secretion, AlphaLISA, 16 h; active compounds read low; activity change, % at 57.5 µM; hit rate 4.7% among 360,000; in the data active means activity change below about -50%; inconclusive means mostly about -30% to -49%
#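 THP-1 cells pretreated 1 hr with compounds (up to 57.5 uM final), then stimulated with LPS (250 ng/mL final) plus ATP (1.25 mM final); secreted IL-1B measured by AlphaLISA after 16 hr, decreased signal indicating inhibition.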
# Six1-Eya2 blk: inhibitors of human Six1/Eya2 interaction | Q15475+O00167 | AlphaScreen GST-Six1/His-Eya2 binding, biochemical; active compounds read low | activity change, % (no concentration beside the values) | hit rate 0.56% among 360,000 | AID 651725; in the data active means activity change below about -65%; inconclusive means mostly about -30% to -63%
#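 Compounds are tested against tagged Six1 and Eya2 proteins bridged by glutathione donor and nickel acceptor beads; after a one-hour incubation at 37 °C without light, AlphaScreen emission is recorded.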
# TDP1 inh: TDP1 (human) enzyme inhibition. Q9NUW8. hit rate 0.28% among 350,000. recombinant TDP1, AlphaScreen DNA substrate cleavage. Potency, µM (doses to about 130 µM), inactives show top-dose activity change, negative = inhibition, most hits filed as inhibitors; further: potency means the concentration at half of the fitted maximal effect; nearly all actives have a fitted effect of over 40% in size
# Target sequence (Q9NUW8 whole entry, looked up): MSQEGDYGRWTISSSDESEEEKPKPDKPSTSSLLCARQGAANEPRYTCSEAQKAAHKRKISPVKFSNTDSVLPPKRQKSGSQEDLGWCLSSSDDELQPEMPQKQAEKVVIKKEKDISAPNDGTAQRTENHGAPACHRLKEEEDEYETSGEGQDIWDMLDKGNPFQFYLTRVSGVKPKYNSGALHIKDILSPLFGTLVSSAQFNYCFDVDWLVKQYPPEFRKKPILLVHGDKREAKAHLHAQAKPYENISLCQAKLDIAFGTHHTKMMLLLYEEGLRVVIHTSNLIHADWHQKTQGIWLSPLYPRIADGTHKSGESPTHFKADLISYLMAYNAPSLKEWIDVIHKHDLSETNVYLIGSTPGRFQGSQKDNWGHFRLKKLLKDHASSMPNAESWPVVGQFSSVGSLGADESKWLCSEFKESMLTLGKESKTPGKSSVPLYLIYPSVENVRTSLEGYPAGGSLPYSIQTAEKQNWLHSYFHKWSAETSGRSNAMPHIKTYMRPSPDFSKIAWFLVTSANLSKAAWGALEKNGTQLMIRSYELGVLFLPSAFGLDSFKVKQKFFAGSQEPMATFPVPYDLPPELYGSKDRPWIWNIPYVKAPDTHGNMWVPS
#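 Compounds were preincubated with Tdp1 (1 nM final) for 15 min at room temperature before substrate (15 nM final) started a 5 min reaction; beads (10 ug/ml final) were then added for 10 min before AlphaScreen detection.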
# DT40 TDP1 CPT: DT40-hTDP1 cell growth loss with CPT | Potency, µM (highest dose often 46.2 µM), for the others: top-dose activity change, negative = growth inhibition, usual class: inhibitors | hit rate 12% among 420,000 | chicken DT40 Tdp1-/-;hTDP1 cells + 20 nM CPT, ATP luminescence, 48 h; further: potency means the concentration at half of the fitted maximal effect; nearly all actives have a fitted effect of over 55% in size
#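 Chicken DT40 Tdp1-/- cells stably complemented with human TDP1 were seeded at 400 cells/well in medium containing 20 nM camptothecin, exposed to pin-transferred compounds, and grown at 37 °C for at least 48 hr. Viability was read as ATP luminescence.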
# CtBP-E1A blk: blocks the CtBP interaction with E1A. hit rate 0.49% among 340,000. activity change, % (no concentration beside the values). AlphaScreen GST-E1A/His-CtBP binding, 1536-well; active compounds read low. AID 651724; in the data active means activity change below about -65%; inconclusive means mostly about -30% to -63%
#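 Homogeneous bead-based format: GST-tagged E1A captured on glutathione donor beads, His-tagged CtBP on nickel acceptor beads; compounds precede bead addition by 2 h at 37 °C.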
# TDP1 cell noCPT: qHTS for Inhibitors of human tyrosyl-DNA phosphodiesterase 1 (TDP1): qHTS in cells in absence of CPT | hit rate 15% among 420,000 | Potency, µM (series often up to 46.2 µM), inactives show at the highest dose activity change, negative = growth inhibition, actives largely listed as inhibitors | DT40 Tdp1-/- hTDP1 cells, no CPT, ATP luminescence, 48 h; further: potency means the concentration at half of the fitted maximal effect; nearly all actives have a fitted effect of over 55% in size
#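 Stably hTDP1-transfected Tdp1-null chicken DT40 cells were treated with library compounds minus camptothecin and grown for at least 48 hr at 37 °C, after which cellular ATP was quantified by luminescence.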
# Active calls of the source: *; ? = inconclusive; · = no result shown; ! = not confirmed by another sample; [ ] = remark or other dose. Only some compounds are listed: those with a hit (about 18% of all), similar ones and a draw of the others. Unless noted, the call rests on the fitted dose curve; in most records, active means well fitted curve in the direction sought with a large enough effect; inconclusive means small, poorly fitted or top-dose-only effect, or another doubt; inactive means no such curve, though single readings can be large; an effect the other way counts as inactive or inconclusive. On the % scale 0 is the no-effect control and ±100 the full control effect.
SMILES,IL1B secr inh,Six1-Eya2 blk,TDP1 inh,DT40 TDP1 CPT,CtBP-E1A blk,TDP1 cell noCPT
CCC(c1nnnn1-c1c(C)cccc1C)N1CCN(C/C=C/c2ccccc2)CC1 (stereo not given),-20.5,-21.2,·,6.51µM*,-19.6,7.31µM*
O=C(Cc1ccc2c(c1)OCO2)NN=Cc1ccc([N+](=O)[O-])o1,-60.5*,3.7,0.4%,?,-24.0,11.6µM*
COC(=O)C(=Cc1ccncc1)c1cccc2ccccc12,0.0,-1.0,·,6.51µM*,-5.7,13µM*
COc1ccccc1Nc1nn2c(=O)c3ccc(C(=O)Nc4ccc(F)cc4)cc3nc2s1,·,·,2.8%,2.59µM*,·,5.8µM*
CCOC(=O)N1CCN(C(=S)NCCOC)CC1,18.9,-0.6,4.0%,0.6%,12.2,8.6%
COC(=O)c1ccc(C(=O)OC)c(NC(=O)CN2CCCCC2)c1,-3.1,-4.3,-2.7%,?,-15.9,?
CCC[C@H]1COCCS(=O)(=O)N1Cc1ccc(F)cc1,·,·,·,-12.4%,·,-15.3%
CCc1ccccc1NC1=NCC(=O)N1Cc1ccc(OC)cc1,7.2,-0.6,1.0%,?,-0.4,-16.1%
Cc1ccc2nc(SCC(=O)Nc3nonc3C)[nH]c2c1,-7.5,-8.9,5.4%[0.0935 µM],-0.9%,6.6,-15.1%
COc1cc(S(=O)(=O)N(CCc2ccccc2)Cc2cccs2)ccc1-n1cnnn1,7.6,5.1,3.3%[56.1 µM],-22.3%,6.4,-21.0%
CC(C)c1ccc(NC(=O)[C@H]2O[C@@H]3OC(C)(C)O[C@@H]3[C@H]3OC(C)(C)O[C@H]32)cc1,·,·,-5.1%,5.17µM*,·,20.6µM*
CC1CCC(NC(=O)C2CCN(c3c4c(nc5ncnn35)CCC4)CC2)CC1 (stereo not given),39.7,8.1,·,?,-0.4,16.4µM*
COc1ccccc1C(=O)NNC(=S)NC(=O)c1ccco1,15.1,-3.7,0.0%,11.6µM*,-11.2,7.31µM*
COc1ccc(CNC(=O)C[C@H]2C(=O)N(Cc3ccccc3)C[C@@H]2Cc2ccccc2)cc1,-15.5,2.0,·,?,3.3,18.4µM*
O=c1oc2cc(O)ccc2cc1-c1nc2c(s1)CCc1ccccc1-2,17.5,33.3,-10.3%,?,40.4,?
COc1ccc(-c2cc(C(F)(F)F)nc(SCC(=O)NCc3cccs3)n2)cc1OC,-5.5,-2.7,0.6%,?,3.4,?
CCN(c1ccccc1)S(=O)(=O)c1cccc(C(=O)NCC(c2cccs2)N2CCOCC2)c1 (stereo not given),?,0.0,1.1%,20.6µM*,-21.3,?
CCOC(=O)c1cn(Cc2cccc(Cl)c2)nn1,-3.3,7.2,2.5%,1.4%,9.9,-5.4%
CC1=CC(C)(C)NC(=S)N1c1ccc(C)cc1,7.9,-1.9,7.5%,20.6µM*,19.2,23.1µM*
COc1cccc(C2CC(c3ccccc3Cl)n3nc(N)nc3N2)c1 (stereo not given),-5.0,17.9,2.1%,?,29.2,-19.5%
O=C(NC(=S)N1CCCC(C(F)(F)F)C1)c1ccc(F)cc1 (stereo not given),-23.0,1.0,9.3%,18.4µM*,2.7,23.1µM*
N/C(=N\OC(=O)c1ccc(Cl)c([N+](=O)[O-])c1)c1ccccc1,-6.3,-1.2,·,-11.6%,·,?
CCN1CCN(CCNC(=O)c2ccc3c(c2)N(Cc2cccc(Cl)c2)C(=O)c2ccccc2S3=O)CC1 (stereo not given),-55.4*,-6.1,1.1%,-16.6%,-15.5,-2.5%
C=C1CCC[C@]2(C)C[C@H]3OC(=O)C(CNCC(OC)OC)[C@H]3CC12 (stereo not given in full),-78.4*,9.1,·,?,3.9,18.4µM*
O=C(CSc1ccc(Cl)cc1)Nc1cccc(-c2nc3ncccc3o2)c1,?,-2.6,0.0%,?,-3.9,18.4µM*
Cc1cc(N2CCCC2=O)ccc1S(=O)(=O)NCCOc1ccccc1,20.0,-8.5,-2.6%,18.4µM*,17.2,14.6µM*
